Out of some 290,000 compounds screened, about 3,000 (1%) were called active. No stated cut-off is given here; in the data, active means inhibition mostly above about 36% (no sharp cut-off); inactive means mostly below about 34%. The full list was thinned out, with actives kept by preference.

The inhibition is the drop in the measured response relative to a control, in per cent.

The experiment can be described thus: inhibition of NOD1-driven NF-kB reporter – cell-based, luminescence, uHTS, primary screen (AID 1578).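 Further: HEK-293T reporter cells stimulated with the NOD1 agonist gamma-tri-DAP.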 The settings on record: NOD1-driven NF-kB luciferase reporter cells, at 4 µM, active compounds read high. (In general: Reporter assays use an easily measured gene product as a stand-in for the process of interest.)
Turning to `CS(=O)(=O)N1CCN(C(=O)COc2ccc3ccccc3c2)CC1`, the inhibition is 6.1% (inactive).

For `CCOc1ccc(CC(=O)NNC(=S)Nc2ccc(OC)c(OC)c2)cc1`, the inhibition is -36.4% (inactive).

Regarding `COc1ccc(CCNC(=O)COC(=O)/C=C/c2ccc(OCC#N)c(OC)c2)cc1`, the inhibition was -30.9% (inactive).

For `O=C1N(c2ccccc2)C[C@@H]2C[C@@H](c3cc4ccccc4o3)N3CCC[C@@]123`, the inhibition was 98% (active).

`Cc1nn2c(SCC(=O)c3cccs3)cc(C(C)(C)C)nc2c1-c1ccccc1`: the inhibition is 5.2% (inactive).

Take `O=C(O)c1ccc(N=Cc2c(O)ccc3oc4c(c23)CCCC4)cc1`: the inhibition was 60% (active).

For `COc1ccc2nc(N3CCCCC3)c(C#N)cc2c1`, the inhibition is -123% (inactive).

As for `O=C1c2[nH]nc(-c3ccccc3O)c2C(c2ccccc2)N1Cc1ccco1` (stereo unspecified), the inhibition is -0.4% (inactive).

As to `CC(C)c1cccc(C(C)C)c1NC(=O)c1ccccc1`, the inhibition is -17.6% (inactive).

In the case of `O=C(Nc1ccccc1)c1ccc(Nc2c([N+](=O)[O-])cc([N+](=O)[O-])c3ccccc23)cc1`, the inhibition is -8.1% (inactive).

As to `CCOC(=O)c1ccccc1NC(=O)CSc1ccc(-c2ccccn2)nn1`, the inhibition was -59.6% (inactive).

With `Cc1ccc(-c2nc(-c3ccccn3)no2)cc1Cl`, the inhibition was 71.4% (active).

Regarding `Cc1nn(Cc2ccc(F)cc2)c2sc(C(=O)Nc3ccc(N4CCOCC4)cc3N3CCOCC3)cc12`, the inhibition is -10.3% (inactive).

On to `Cc1cccc(N=N/C(=C\O)C(=O)c2cccs2)c1`, for which the inhibition is 27% (inactive).

As to `Cc1ccc(S(=O)(=O)C(C#N)c2nc3ccccc3nc2OCCO)cc1` (stereo unspecified), the inhibition is -27.7% (inactive).

As to `CCOC(=O)C1=C(N)Oc2cc(O)ccc2C1c1ccc(C)cc1` (stereo unspecified), the inhibition was -17.2% (inactive).

For the compound `Cc1[nH]n(-c2ccccc2)c(=O)c1/C=N/NC(=O)c1ccccc1F`, the inhibition is -9.2% (inactive).

On to `COc1cccc(NC(=O)N2CCCC(C(=O)NCc3ccc(F)cc3)C2)c1` (stereo unspecified), for which the inhibition was -13.5% (inactive).

Regarding `O=C(O)CC1(CC(=O)N2CCN(CCO)CC2)CCCC1`, the inhibition was -19.8% (inactive).

On to `O=C(Nc1ncn[nH]1)c1ccccc1O`, for which the inhibition is 1.8% (inactive).

Turning to `O=C(c1ccc(Oc2ccccc2)cc1)C1CCCN(C(=O)c2cnccn2)C1` (stereo unspecified), the inhibition was -4.3% (inactive).

Turning to `Cc1ccccc1S(=O)(=O)Cc1ccc(C(=O)NCCCN2CCN(C)CC2)o1`, the inhibition is -8.5% (inactive).

`Cc1noc(-c2ccccc2)c1NC(=O)Nc1ccccc1`: the inhibition is 2% (inactive).

`CCCCC(c1nnnn1CC1CCCO1)N1CCN(c2ccccc2)CC1` (stereo unspecified): the inhibition was -34.5% (inactive).

`COc1ccc(S(=O)(=O)N(C)C)cc1NC(=O)[C@H](Cc1ccccc1)N1C(=O)c2ccccc2C1=O`: the inhibition was 2% (inactive).

For the compound `CCCN1CCN(C(=O)c2oc3c(Cl)cccc3c2C)CC1`, the inhibition was 11.7% (inactive).

For `CCCCNC(=S)N(C)/N=C/c1ccc(F)cc1`, the inhibition was 100% (active).

Turning to `CC(=O)C1=C(O)C(=O)N(CCc2ccccc2)C1c1ccccc1[N+](=O)[O-]` (stereo unspecified), the inhibition was -12% (inactive).

Take `COc1ccc(-n2cc(CNC3CCOCC3)c(-c3cccc(F)c3)n2)cc1`: the inhibition was 21.8% (inactive).

With `CCOC(=O)c1cc(C(=O)c2cc(Br)ccc2O)coc1=N`, the inhibition was -15.1% (inactive).

For `COCCCN=C1NN=C(c2cc(C)n(Cc3ccco3)c2C)CS1`, the inhibition was -8.2% (inactive).

As to `Cc1ccc(-c2nc(N)sc2-c2ccccc2)cc1C`, the inhibition was -14% (inactive).

With `CC(C)(C)c1ccc(/C=C2\SC(=O)N(CCNC(=O)c3cccc(S(=O)(=O)N4CCOCC4)c3)C2=O)cc1`, the inhibition is 74.4% (active).

Turning to `O=C(N/N=C/C(Cl)=C/c1ccc([N+](=O)[O-])cc1)C(=O)Nc1cccc(C(=O)O)c1`, the inhibition is -14.1% (inactive).

In the case of `Cc1cc2c3c(c1)C1(C(=O)N3C(C)(C)CC2C)C(C#N)=C(N)OC2=C1C(=O)CC(C)(C)C2` (stereo unspecified), the inhibition is -22.2% (inactive).

In the case of `CCOC(=O)C(CCc1nnc(N)s1)C(=O)OCC`, the inhibition is -16.9% (inactive).

For the compound `O=C(N/N=C/c1ccc2cccnc2c1)c1nc2ccccc2c(=O)[nH]1`, the inhibition was -15.6% (inactive).

Consider `CCOC(=O)CSc1nc(-c2ccccc2)cc(C(F)(F)F)n1`, for which the inhibition was -48.1% (inactive).

As to `COc1ccc(OC)c(-c2csc(NC(=O)Cc3ccc(OC)c(OC)c3)n2)c1`, the inhibition is 25.1% (inactive).

Regarding `COc1c(C(=O)NC(=S)Nc2nnn(C)n2)cc2ccccc2c1Br`, the inhibition is 29.6% (inactive).

As to `O=[N+]([O-])c1cnc(Sc2ccncn2)s1`, the inhibition was 66% (active).

With `CCC(NC(=O)c1ccccc1NC(=O)c1ccccc1)C(=O)NNC(=O)c1cccnc1` (stereo unspecified), the inhibition is -7.6% (inactive).

Consider `Cc1c(C(=O)N2CCCCC2)sc(NC(=O)c2ccco2)c1C#N`, for which the inhibition was -0.9% (inactive).

For the compound `c1ccc(-c2ccc(-c3nc(-c4ccncc4)no3)cc2)cc1`, the inhibition is 28.9% (inactive).

Turning to `O=C(N/N=C/c1ccccn1)c1ccc(Br)cc1`, the inhibition was 103% (active).

For `C/C(=N\Nc1ccc(Cl)cc1)c1ccccn1`, the inhibition was -119% (inactive).

In the case of `CC(C)(C)c1ccc(C(=O)N2CCN(c3nc4ccccc4o3)CC2)cc1`, the inhibition was 28.1% (inactive).

Take `Cc1ccc2c(Cl)cc(Cl)c(OCC(=O)NCc3ccco3)c2n1`: the inhibition was 101% (active).

Turning to `CCc1ccccc1NCC(=O)Nc1ccc(Cl)c(C(F)(F)F)c1`, the inhibition was -18.7% (inactive).

Take `COc1cc(C2C3C(C)N(C)C(=O)N(C)C3N(C)C(=O)N2C)ccc1O` (stereo unspecified): the inhibition was -20.9% (inactive).

`Cc1cc(=O)[nH]c(N=N/C(=N/Nc2ccccc2C)c2ccccc2)n1`: the inhibition is 45.2% (inactive).

Regarding `COc1cccc(/C=N/N(C)C2=NS(=O)(=O)c3ccccc32)c1O`, the inhibition is -15.4% (inactive).

Consider `CCOC(=O)C1CCCN(C(=O)CCCn2nnnc2CN2CCOCC2)C1` (stereo unspecified), for which the inhibition was 45% (active).

For the compound `C=CCc1cc(Cl)ccc1OCCNCCCOC`, the inhibition is -15.8% (inactive).

Regarding `Nc1ccccc1Nc1cc(-c2ccccc2)[nH]n1`, the inhibition is 48.4% (active).

For `CCc1cccc(NC(=O)c2sc3nc4n(c(=O)c3c2C)CCC4)c1`, the inhibition was -29.9% (inactive).

Take `COC(=O)c1c(N2C(=O)Nc3ccccc3N2O)sc(C)c1C`: the inhibition is -21.8% (inactive).

Turning to `Cc1ccccc1CC(=O)N1CCCC(CCC(=O)N2CCN(c3ccccn3)CC2)C1` (stereo unspecified), the inhibition is -12.6% (inactive).

In the case of `Cc1nc(SCC(=O)N2CCN(c3ccccc3)CC2)c2oc3ccccc3c2n1`, the inhibition was 33.4% (inactive).

Take `Cc1nc(N2CCN(c3ccccc3)CC2)[nH]c(=O)c1Cc1ccccc1`: the inhibition is 8.4% (inactive).

Consider `CCc1nc(C(N)=O)c2[nH]c(=O)n(-c3ccccc3F)c2n1`, for which the inhibition is -17% (inactive).

As for `COc1ccc(CCNC(=O)c2cc3sccc3n2C)cc1OC`, the inhibition is 5.4% (inactive).

Turning to `Cc1cc(C)n(NC(=S)NC2CCCC2)c(=O)c1C#N`, the inhibition is -10.5% (inactive).

On to `COCc1cc(Sc2ccc(Cl)cc2)nc(C)n1`, for which the inhibition is -2.4% (inactive).

Take `Nc1nc(-c2ccccc2)c(N=Nc2ccc(Cl)cc2)s1`: the inhibition was 14.5% (inactive).

For `O=C1c2ccccc2-c2onc3ccc(Oc4ccccc4)c1c23`, the inhibition is 86.3% (active).

`Cc1[nH][nH]c(=O)c1/C=N/N1CCOCC1`: the inhibition is -39.8% (inactive).

`COc1cc(Cl)c(C)cc1NC(=O)c1ccc(NS(=O)(=O)c2ccc(F)c(F)c2)cc1`: the inhibition was 14.5% (inactive).

In the case of `CC(C)C(=O)Nc1ccc(C(=O)NCc2cccnc2)cc1`, the inhibition was -35.1% (inactive).

As for `O=C(O)c1cccc(Nc2ccnc(Nc3cccc(C(=O)O)c3)n2)c1`, the inhibition is 38.5% (active).

In the case of `Cn1c2ccccc2c(=O)c2cc(C#CC3(O)CCCCC3)ccc21`, the inhibition was 35% (inactive).

For `Cc1ccc(Cn2ccnc2SCC(=O)NC2CCCC2)cc1`, the inhibition was 51.4% (active).

As to `COC(=O)C1CC(c2ccc(Cl)cc2)=NO1` (stereo unspecified), the inhibition is -38.4% (inactive).

In the case of `CSCCC(NC(=O)c1cccc(C)c1)C(=O)Nc1sccc1C(N)=O` (stereo unspecified), the inhibition was 68.6% (active).

As to `COc1cccc(NC(=O)CN2C(=O)COc3ccc(Cl)cc32)c1`, the inhibition was 26.8% (inactive).

In the case of `CN(C)c1ccc(/C=C/c2c([N+](=O)[O-])c(=O)n(C)c(=O)n2C)cc1`, the inhibition was -9.1% (inactive).

Consider `COc1cccc(C(=O)N2CCN(C(=O)C3CC3)CC2)c1`, for which the inhibition was -26.7% (inactive).

For `Cc1cccc(NC(=O)CSc2nccn2Cc2ccco2)c1C`, the inhibition is -19.3% (inactive).

For the compound `Cc1c(NC(=O)c2ccccc2)c(=O)n(-c2ccccc2)n1C`, the inhibition is -17.8% (inactive).

Turning to `Fc1ccccc1/C=N/NC(=S)Nc1ccc(Cl)cc1Cl`, the inhibition is -13.3% (inactive).

In the case of `Cc1cccc(NC(=O)c2cccc(NC(=O)c3ccccc3)c2)n1`, the inhibition is -35.6% (inactive).

In the case of `CC(=O)O/N=C(/c1nonc1N)N(C)C`, the inhibition was -21.6% (inactive).

On to `CCOC(=O)C1=C(c2ccccc2)N=C2SCC(=O)N2C1c1ccc(OCC)c(OCC)c1` (stereo unspecified), for which the inhibition is -4% (inactive).

On to `COc1ccccc1OCCNC(=O)c1cc(SC)ccc1Cl`, for which the inhibition was -20.2% (inactive).

For the compound `O=C(N/N=C/c1ccc(O)cc1O)c1ccc(NC(=O)C2CCCCC2)cc1`, the inhibition is -73.3% (inactive).

With `CC(C)(C)NC(=O)CSc1nc2scc(-c3ccccc3)c2c(=O)[nH]1`, the inhibition is 25.7% (inactive).

`COc1ccccc1CCNC(=O)c1ccoc1C`: the inhibition is -33.7% (inactive).

For `O=C(Oc1cc(=O)oc2ccccc12)c1ccccc1`, the inhibition was -8.5% (inactive).

In the case of `CC1(C)CC(N2CCCCC2)=CC(=[N+]2CCCCC2)C1`, the inhibition is 36.9% (inactive).

For `Cc1ccc(-c2onc3ccc(Cl)cc23)cc1`, the inhibition was -3.6% (inactive).

With `CC(=O)Nc1cc2ccccc2oc1=O`, the inhibition was -32.2% (inactive).

As to `COc1ccc(/C=N/NC(=O)C2C3CCCCC32)cc1OC` (stereo unspecified), the inhibition is -9.5% (inactive).

Turning to `Cc1ccsc1C(=O)OCc1csc(-c2ccccc2)n1`, the inhibition was -65.5% (inactive).

With `O=C1C2CCCN2C(c2ccc(F)cc2)N1c1cccc(Cl)c1` (stereo unspecified), the inhibition is -10.3% (inactive).

Take `Cc1ccc(C)c(-n2nnnc2SCC(=O)Nc2c(C)n(C)n(-c3ccccc3)c2=O)c1`: the inhibition is -6.2% (inactive).

`COc1cccc(OC)c1Nc1nc(C)nc2c1nnn2Cc1ccccc1Cl`: the inhibition was -33.1% (inactive).

For the origin of these results see PubChem BioAssay AID1578 (Sanford-Burnham Center for Chemical Genomics, 2009).
